The nature of assay [1]: qHTS assay for small molecule agonists of retinoid X receptor alpha signaling (AID 588544; calls by dose curve; further: potency means the concentration at half of the fitted maximal effect). The following applies: HEK293T RXRa-UAS-bla, beta-lactamase reporter, 18 h; 530 nm emission. A general note: qHTS replaces the single test concentration by a dilution series.
Assay [2] deals with Retinoic acid receptor RXR-alpha (Homo sapiens) (UniProt P19793). Described as above. The following applies: HEK293T RXRa-UAS-bla, beta-lactamase reporter, 18 h; series mostly up to 76.7 µM.
Assay [3] has as its target Thyroid hormone receptor beta (Homo sapiens) (UniProt P10828). As to the kind of experiment: qHTS assay for small molecule agonists of thyroid hormone receptor beta signaling (AID 588545; calls by dose curve;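 further: 0% = DMSO only and 100% = 10 nM T3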). The following applies: TR-UAS-bla GripTite HEK 293, beta-lactamase ratio, agonist mode, 18 h, percent of T3 response, DMSO as zero; series mostly up to 76.7 µM. An outline of the steps:
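Beta-lactamase reporter activity under TR response element control is measured in HEK 293 cells after 18 hrs compound exposure. Signal is ratiometric CCF4 fluorescence, 460/530 nm.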

A short description of assay [4]: qHTS assay for small molecule antagonists of retinoid X receptor alpha signaling (AID 588546; active means well fitted inhibition curve with a large enough effect in the signal ratio, with a control signal flat, not every such curve was filed as active; the % refers to the signal ratio;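 further: cells stimulated with 9-cis-retinoic acid as agonist; on the % scale 0 is the no-effect control and ±100 the full control effect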). The following applies: HEK293T RXRa-UAS-bla, beta-lactamase ratio, antagonist mode; measured here: W530 green channel, cytotoxicity proxy. The gist of the method:
(§1)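 Beta-lactamase reporter inhibition, read as CCF4 fluorescence ratio (ex 405, em 460/530 nm) after 2 h at RT. HEK293T UAS-bla cells, 2500/well, were stimulated with 9-cis-RA at 500 or 100 nM final alongside test compound for 18 h at 37 C.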

The target of assay [5] is Retinoic acid receptor RXR-alpha (Homo sapiens) (UniProt P19793). The assay is described as above. The following applies: HEK293T RXRa-UAS-bla, beta-lactamase ratio, antagonist mode. An outline of the steps:
as §1

The target of assay [6] is Thyroid hormone receptor beta (Homo sapiens) (UniProt P10828). As to the kind of experiment: qHTS assay for small molecule antagonists of thyroid hormone receptor beta signaling (AID 588547; active means well fitted inhibition curve with a large enough effect in the signal ratio, with a control signal flat, not every such curve was filed as active; the % refers to the signal ratio;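 further: cells stimulated with 0.4 nM T3 agonist during compound exposure; on the % scale 0 is the no-effect control and ±100 the full control effect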). The following applies: TR-UAS-bla HEK293, beta-lactamase ratio, antagonist mode, 18 h. An outline of the steps: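 TR-UAS-bla GripTite HEK293 cells in 2% charcoal/dextran FBS medium; compounds 0.59 nM to 92 uM with T3 at 0.4nM final, 18 h at 37 C. Beta-lactamase read by CCF4 fluorescence (460/530 nm); Hill fits gave IC50 and efficacy.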

For assay [7], the target named is Voltage-gated inwardly rectifying potassium channel KCNH2 (Homo sapiens) (UniProt Q12809). As to the kind of experiment: qHTS Assay for Small Molecule Inhibitors of the Human hERG Channel Activity (AID 588834).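 Further: lower thallium flux fluorescence means stronger hERG block; nearly all actives have a fitted effect of over 50% in size.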 Further: potency means the concentration at half of the fitted maximal effect. The following applies: U2OS BacMam hERG, FluxOR thallium flux fluorescence; series mostly up to 46.1 µM. An outline of the steps:
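Thallium serves as surrogate for K+ influx through BacMam-delivered hERG in U2OS cells. Compounds are added for about 10 minutes after dye loading; stimulation buffer then starts flux, monitored kinetically on FDSS.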

Assay [8] addresses Luciferin 4-monooxygenase (Photinus pyralis) (UniProt P08659). As to the kind of experiment: Biochemical firefly luciferase enzyme assay for NPC (AID 624030).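 Further: purified P. pyralis luciferase at 10 nM with luciferin and ATP substrate; 0% = DMSO and -100% = full luciferase inhibition by PTC124 control; nearly all actives have a fitted effect of over 70% in size.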 The following applies: purified P. pyralis luciferase, luminescence, 5 min; series mostly up to 58.6 µM. An outline of the steps:
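Purified P. pyralis luciferase at 10 nM in 50 mM Tris Acetate (final), luminescence read within 5 minutes of enzyme addition to compounds. Activity normalised to PTC124 versus DMSO; concentration-response curves classed by r2, magnitude and activity.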

Assay [9] in a line: S16 Schwann cell viability assay (CellTiter-Glo assay) (AID 624031). Further: nearly all actives have a fitted effect of over 70% in size. Further: potency means the concentration at half of the fitted maximal effect. The following applies: S16 rat Schwann cells viability, 24 h; series mostly up to 57.5 µM. The gist of the method:
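Parental S16 cells, 24 h compound, 37 °C. ATP-luminescence viability; DMSO = 0% activity, empty wells as reference; curves classified by fit quality and efficacy.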
A general note: Cellular ATP, detected with luciferase, serves as a proxy for viable cell number.

For assay [10], the target named is Peroxisome proliferator-activated receptor gamma (Homo sapiens) (UniProt P37231). As to the kind of experiment: qHTS assay for small molecule antagonists of peroxisome proliferator-activated receptor gamma signaling (AID 588537; active means well fitted inhibition curve with a large enough effect in the signal ratio, with a control signal flat, not every such curve was filed as active; the % refers to the signal ratio; further: potency means the concentration at half of the fitted maximal effect). The following applies: HEK293 PPARg-UAS-bla, beta-lactamase ratio, antagonist mode; series mostly up to 76.8 µM. The gist of the method:
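Read-out: CCF4 fluorescence (ex 405, em 460/530 nm) after 2 h at RT. Cells were HEK293 carrying a UAS-bla reporter and treated 16 h at 37 C with compound plus rosiglitazone (50 nM final). Normalized to rosiglitazone and DMSO.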

“And” between values parts separate entries of the source, which are not always exact repeats. Identical values can stand only once. Inconclusive results are not listed. The source holds several records for some structures; these can differ, active in one and inactive in another. The source made the active and inactive calls. Unless noted, the call rests on the fitted dose curve; in most records, active means well fitted curve in the direction sought with a large enough effect; inconclusive means small, poorly fitted or top-dose-only effect, or another doubt; inactive means no such curve, though single readings can be large; an effect the other way counts as inactive or inconclusive.

Chain of Peroxisome proliferator-activated receptor gamma (Homo sapiens) (P37231 whole entry, looked up): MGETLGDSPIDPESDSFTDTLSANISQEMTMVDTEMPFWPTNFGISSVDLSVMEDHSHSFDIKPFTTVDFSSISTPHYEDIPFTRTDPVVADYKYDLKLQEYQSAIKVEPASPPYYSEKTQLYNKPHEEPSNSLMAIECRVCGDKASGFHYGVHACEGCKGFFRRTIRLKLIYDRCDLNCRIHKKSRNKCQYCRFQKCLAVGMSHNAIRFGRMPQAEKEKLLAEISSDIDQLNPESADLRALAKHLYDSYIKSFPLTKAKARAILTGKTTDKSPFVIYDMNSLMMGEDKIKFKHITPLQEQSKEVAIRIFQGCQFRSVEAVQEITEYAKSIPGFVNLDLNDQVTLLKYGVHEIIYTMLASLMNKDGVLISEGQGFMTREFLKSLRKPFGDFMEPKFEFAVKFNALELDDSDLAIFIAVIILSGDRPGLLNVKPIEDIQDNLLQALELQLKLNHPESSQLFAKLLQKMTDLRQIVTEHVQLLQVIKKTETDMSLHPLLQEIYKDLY
Chain of Voltage-gated inwardly rectifying potassium channel KCNH2 (Homo sapiens) (Q12809 whole entry, looked up): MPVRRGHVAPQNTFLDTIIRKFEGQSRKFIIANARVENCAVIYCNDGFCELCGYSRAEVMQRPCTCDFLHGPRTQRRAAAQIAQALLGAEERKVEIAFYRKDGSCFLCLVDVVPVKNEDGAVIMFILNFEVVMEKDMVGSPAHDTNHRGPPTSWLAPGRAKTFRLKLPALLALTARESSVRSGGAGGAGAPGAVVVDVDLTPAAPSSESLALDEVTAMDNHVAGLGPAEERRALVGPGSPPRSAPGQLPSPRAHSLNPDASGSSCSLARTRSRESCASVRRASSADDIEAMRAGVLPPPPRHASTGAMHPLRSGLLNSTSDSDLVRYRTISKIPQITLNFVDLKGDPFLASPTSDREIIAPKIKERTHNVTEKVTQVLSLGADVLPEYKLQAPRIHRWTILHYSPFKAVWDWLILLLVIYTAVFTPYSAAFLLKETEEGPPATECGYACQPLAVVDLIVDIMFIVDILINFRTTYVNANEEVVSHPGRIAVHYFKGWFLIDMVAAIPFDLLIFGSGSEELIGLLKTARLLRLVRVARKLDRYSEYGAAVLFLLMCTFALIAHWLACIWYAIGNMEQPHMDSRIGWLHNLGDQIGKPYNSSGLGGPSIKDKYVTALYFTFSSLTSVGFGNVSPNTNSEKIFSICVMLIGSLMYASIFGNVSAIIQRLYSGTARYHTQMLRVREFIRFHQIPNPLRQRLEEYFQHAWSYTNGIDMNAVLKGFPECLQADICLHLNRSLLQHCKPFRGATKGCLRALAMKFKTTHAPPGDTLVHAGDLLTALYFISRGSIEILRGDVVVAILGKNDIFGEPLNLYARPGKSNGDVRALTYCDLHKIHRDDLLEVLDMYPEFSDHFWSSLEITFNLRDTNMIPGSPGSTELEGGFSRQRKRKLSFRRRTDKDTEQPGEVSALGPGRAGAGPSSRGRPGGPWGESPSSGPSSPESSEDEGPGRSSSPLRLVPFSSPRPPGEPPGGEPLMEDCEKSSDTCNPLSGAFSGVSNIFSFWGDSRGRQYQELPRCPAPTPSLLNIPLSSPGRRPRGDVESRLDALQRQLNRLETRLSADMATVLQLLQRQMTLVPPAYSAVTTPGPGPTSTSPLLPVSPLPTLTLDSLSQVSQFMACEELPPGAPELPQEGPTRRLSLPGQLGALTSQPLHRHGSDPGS
Chain of Luciferin 4-monooxygenase (Photinus pyralis) (P08659 whole entry, looked up): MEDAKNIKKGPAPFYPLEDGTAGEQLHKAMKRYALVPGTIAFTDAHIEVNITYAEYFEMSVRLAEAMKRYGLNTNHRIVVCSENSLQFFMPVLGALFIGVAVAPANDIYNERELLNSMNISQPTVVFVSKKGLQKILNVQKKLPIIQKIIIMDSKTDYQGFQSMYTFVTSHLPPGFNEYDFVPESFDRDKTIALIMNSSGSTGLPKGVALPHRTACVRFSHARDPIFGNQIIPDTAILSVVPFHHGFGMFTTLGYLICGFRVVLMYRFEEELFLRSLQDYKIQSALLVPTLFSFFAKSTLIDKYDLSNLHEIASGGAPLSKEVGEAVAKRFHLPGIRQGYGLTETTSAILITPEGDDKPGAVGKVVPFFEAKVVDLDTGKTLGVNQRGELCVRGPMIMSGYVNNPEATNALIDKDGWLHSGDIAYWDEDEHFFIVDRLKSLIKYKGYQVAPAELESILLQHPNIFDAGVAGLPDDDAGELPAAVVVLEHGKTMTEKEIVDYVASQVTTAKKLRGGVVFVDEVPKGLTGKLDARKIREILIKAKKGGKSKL
Chain of Thyroid hormone receptor beta (Homo sapiens) (P10828 whole entry, looked up): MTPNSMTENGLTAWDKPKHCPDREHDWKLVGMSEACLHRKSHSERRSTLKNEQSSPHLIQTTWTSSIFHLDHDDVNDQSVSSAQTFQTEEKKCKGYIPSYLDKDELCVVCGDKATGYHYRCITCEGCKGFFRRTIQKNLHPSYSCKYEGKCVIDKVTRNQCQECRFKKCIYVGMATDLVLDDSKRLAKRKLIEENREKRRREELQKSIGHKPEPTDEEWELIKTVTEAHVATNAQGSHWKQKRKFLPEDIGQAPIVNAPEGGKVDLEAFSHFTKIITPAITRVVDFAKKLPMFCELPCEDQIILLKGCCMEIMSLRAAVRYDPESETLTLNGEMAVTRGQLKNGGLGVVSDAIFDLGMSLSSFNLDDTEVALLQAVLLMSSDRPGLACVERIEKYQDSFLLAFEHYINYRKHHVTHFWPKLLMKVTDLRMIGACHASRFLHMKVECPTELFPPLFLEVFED
Chain of Retinoic acid receptor RXR-alpha (Homo sapiens) (P19793 whole entry, looked up): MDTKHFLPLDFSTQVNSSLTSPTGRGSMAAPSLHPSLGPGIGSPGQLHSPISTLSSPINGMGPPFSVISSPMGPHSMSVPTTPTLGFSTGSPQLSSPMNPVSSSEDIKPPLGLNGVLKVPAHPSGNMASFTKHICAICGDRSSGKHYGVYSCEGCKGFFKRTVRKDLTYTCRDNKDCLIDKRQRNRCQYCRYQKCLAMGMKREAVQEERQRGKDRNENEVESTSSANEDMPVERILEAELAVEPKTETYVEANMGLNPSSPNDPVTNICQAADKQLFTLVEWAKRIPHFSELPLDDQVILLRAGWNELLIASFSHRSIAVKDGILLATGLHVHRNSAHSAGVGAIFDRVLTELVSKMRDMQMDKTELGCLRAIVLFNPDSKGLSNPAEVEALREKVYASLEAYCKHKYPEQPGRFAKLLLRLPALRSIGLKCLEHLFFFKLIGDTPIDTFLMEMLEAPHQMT

Take `C[C@]12CCC(=O)C[C@@H]1CC[C@@H]1[C@@H]2CC[C@]2(C)[C@@H](O)CC[C@@H]12`: the max response in assay [1] was 21%; in assay [4], 16.7%; in assay [5], -6.47% (inactive). For the same compound, the Potency in assay [2] was 7.94 µM (active). For the same compound, in assay [3], the outcome was inactive. Moreover, the activity change % (negative = inhibition) in assay [6] was 2.39% (inactive). The Potency entry in assay [7], in assay [8] and in [9] was “inactive” in each case.
For the compound `Oc1cc(Cl)c(Cl)cc1Cl`, the Potency result in [10], in assay [2], in [7] and in assay [8] was “inactive” throughout. In addition, the max response in assay [1] is -8.67%; in assay [4] it was -1.91% and -9.59%; in assay [5] it was -11.3% (inactive) and 1.52% (inactive). Further, the outcome in assay [3] was inactive. For the same compound, in assay [6], the activity change % (negative = inhibition) was 5.32% (inactive) and 6.79% (inactive).
Turning to `O=Cc1ccco1`, the results for the max response in assay [1], in [4] and in assay [5] were -14.8%, 9.13% and -1.1% (inactive), respectively. In addition, the Potency result in assay [2], in assay [7], in [8] and in assay [9] was “inactive” throughout. In addition, in assay [3], the result was inactive. In assay [6], the activity change % (negative = inhibition) is -3.01% (inactive).
For the compound `CC(C)CCON=O`, the Potency entry in assay [10], in [2], in [7], in [8] and in assay [9] was “inactive” throughout. The max response in assay [1] is 4.6%. Also, the result in [3] was inactive. For the same compound, the activity change % (negative = inhibition) in assay [6] is -6.62% (inactive).
On to `O=C/C=C/c1ccccc1`, for which the Potency entry in [10], in assay [2], in assay [7], in assay [8] and in [9] was “inactive” throughout. For the same compound, the max response in assay [1] was 4.89% and -11.3%; in [4], -5.91% and -8.21%; in [5], 12.1% (inactive) and 26.2% (inactive). For the same compound, the outcome in [3] was inactive. Moreover, in assay [6], the activity change % (negative = inhibition) was 12.8% (inactive) and -9.11% (inactive).
`CCCCCCCCOC(=O)c1ccccc1C(=O)OCCCCCCCC`: the Potency entry in assay [10], in assay [2], in assay [8] and in assay [9] was “inactive” throughout. Further, the max response was -12.6% and -10.6% in [1]; -8.04% and -12.9% in assay [4]; 24.3% (inactive) and -9.86% (inactive) in [5]. Further, the outcome in assay [3] was inactive. Besides, the activity change % (negative = inhibition) in assay [6] is 0.822% (inactive).
Consider `O=C1C[C@@H]2OCC=C3CN4CC[C@]56c7ccccc7N1[C@H]5[C@H]2[C@H]3C[C@H]46`, for which the Potency entry in [10] was “inactive”. In addition, the result in [3] was inactive. The figures for the max response in assay [4] and in assay [5] were 7.39% and -7.88% (inactive), respectively. In addition, the activity change % (negative = inhibition) in [6] was 0.757% (inactive). Also, the Potency in assay [7] is 14.1 µM (active).
On to `CCOP(=O)(OCC)O/C(=C/Cl)c1ccc(Cl)cc1Cl`, for which the max response in assay [1] was 10.8%; in [4] it was 4.06% and 8.46%; in assay [5], -33.2% (inactive) and -25.5% (inactive). The Potency entry in [2], in assay [7], in [8] and in assay [9] was “inactive” throughout. The outcome in assay [3] was inactive. The activity change % (negative = inhibition) in assay [6] was -5.99% (inactive).
Take `ClC(Cl)(Cl)Cl`: the Potency entry in [10], in assay [2], in assay [7], in [8] and in assay [9] was “inactive” each time. Also, the max response is -19.2% and -11.8% in assay [1]; -0.129% in [4]; 1.39% (inactive) in assay [5]. The outcome in assay [3] was inactive. Also, in assay [6], the activity change % (negative = inhibition) is -13.7% (inactive) and 5.43% (inactive).
Consider `O=C1CCO1`, for which the Potency result in [10], in assay [2], in assay [7], in [8] and in assay [9] was “inactive” throughout. Also, the max response in assay [1] is -0.599%; in assay [4], -9.31%; in assay [5] it was 14.1% (inactive). Further, the outcome in [3] was inactive. Further, the activity change % (negative = inhibition) in [6] was 16.1% (inactive).
Consider `[O]=[Cr](=[O])([OH])[O][Cr](=[O])(=[O])[OH]`, for which the outcome in [3] was inactive. The max response was 7.42% and 14.4% in assay [4]; -10.4% (inactive) and -3.4% (inactive) in [5]. Also, the activity change % (negative = inhibition) in assay [6] is -20.9% (inactive). Further, the Potency result in assay [7] and in assay [8] was “inactive” throughout. Moreover, the Potency in [9] is 4.05 µM (active) and 2.87 µM (active).
With `COC1=CC(=O)O[C@@H](/C=C/c2ccccc2)C1`, the Potency entry in [10] and in assay [7] was “inactive” throughout. For the same compound, the outcome in assay [3] was inactive. For the same compound, the results for the max response in assay [4] and in [5] were 0.406% and 18.3% (inactive), respectively. The activity change % (negative = inhibition) in assay [6] was -5.64% (inactive).
Consider `O=[N+]([O-])c1ccccc1`, for which the Potency entry in assay [10], in [2], in [7], in assay [8] and in [9] was “inactive” throughout. The max response in [1] was -10.6% and -11.5%; in [4], -18.4%; in [5], -0.8% (inactive). Further, the result in assay [3] was inactive. In assay [6], the activity change % (negative = inhibition) is -11.4% (inactive).
In the case of `O=CC=O`, the max response is -3.86% in assay [1], 5.31% in assay [4] and 9.93% (inactive) in assay [5]. Also, the Potency entry in [2], in [7], in assay [8] and in assay [9] was “inactive” in each case. In addition, in [3], the result was inactive. In addition, the activity change % (negative = inhibition) in assay [6] is -1.9% (inactive).
For the compound `CC(C)(C)c1cc(O)ccc1O`, in [10], the Potency entry was “inactive and 44.7 µM (active)”. Besides, the max response in assay [1] was 23.9% and 27.4%; in assay [4] it was 10.2% and -11%; in assay [5], 0.473% (inactive) and -17.4% (inactive). The Potency entry in assay [2], in [7], in [8] and in [9] was “inactive” in each case. Also, the outcome in [3] was inactive.
For the compound `O=C1C2CC=CCC2C(=O)N1SC(Cl)(Cl)Cl` (stereo unspecified), the outcome in assay [3] was inactive. In addition, the max response was -2.91% in assay [4] and 15% (inactive) in [5]. For the same compound, in assay [7], the Potency is 25.1 µM (active) and 28.2 µM (active).
With `N#CN`, the Potency entry in assay [10], in assay [2], in assay [7], in [8] and in assay [9] was “inactive” throughout. Moreover, the max response in assay [1] was 4.27%; in assay [4], -6.13%; in [5] it was -9.07% (inactive). For the same compound, the result in assay [3] was inactive.
In the case of `CCOC(=O)c1ccccc1C(=O)OCC`, the Potency result in assay [10], in assay [2], in [7], in [8] and in [9] was “inactive” each time. The max response in [1] was -7.23% and 2.92%; in assay [4], 2.09% and -11.6% and -7.65%; in assay [5], 8.73% (inactive) and 2.69% (inactive) and 2.16% (inactive). Further, in assay [3], the result was inactive. For the same compound, the activity change % (negative = inhibition) in [6] is 9.23% (inactive) and -2.29% (inactive) and -1.86% (inactive).
For `CCCSP(=O)(OCC)SCCC`, the Potency result in [10], in assay [2] and in [8] was “inactive” each time. The max response in [1] is -4.11%; in assay [4], -12.4%; in assay [5], -0.503% (inactive). Also, the outcome in assay [3] was inactive. Also, the activity change % (negative = inhibition) in assay [6] was 4.95% (inactive).
As to `O=C(O)C(Cl)(Cl)Cl`, the Potency entry in [10], in [2], in assay [7], in [8] and in [9] was “inactive” throughout. For the same compound, the max response was -1.61% and -5.9% in assay [1]; -1.09% in [4]; -6.5% (inactive) in assay [5]. Further, in [3], the result was inactive. Besides, the activity change % (negative = inhibition) in assay [6] is 2.2% (inactive) and 9.95% (inactive).
Consider `ClC1C(Cl)C(Cl)C(Cl)C(Cl)C1Cl` (stereo unspecified), for which the Potency entry in assay [10], in [2], in assay [7], in assay [8] and in assay [9] was “inactive” each time. Further, the max response is -3.03% [middle of 4 runs] in assay [1], -10.8% [middle of 4 runs] in assay [4] and -6.12% (inactive) [middle of 4 runs] in assay [5]. In assay [3], the outcome was inactive. For the same compound, the activity change % (negative = inhibition) in assay [6] was 0.744% (inactive) [middle of 4 runs].

For the origin of these results see PubChem BioAssay (NCATS).
